Inconclusive results are not listed. Active and inactive are the calls of the source. The call rests on the fitted dose curve.
Molecular target: Thyrotropin receptor (Homo sapiens) (UniProt P16473)
Assay: qHTS assay to identify small molecule agonists of the thyroid stimulating hormone receptor (TSHR) signaling pathway (AID 1224843); further: nearly all actives have a fitted effect of over 45% in size
Details: TSHR-HEK293 cells, cAMP HTRF, agonist mode, 30 min; series mostly up to 92.4 µM; activation: at the top concentration
From the text: National Center for Advancing Translational Sciences [NCATS]
NIH Chemical Genomics Center [NCGC]
U.S. Environmental Protection Agency [EPA]
National Institutes of Environmental Health Sciences [NIEHS]
National Toxicology Program [NTP]
U.S. Food and Drug Administration [FDA]
TSHR is the receptor for thyrotropin (thyroid stimulating hormone or TSH), a member of the glycoprotein hormone family. TSH is released by the anterior pituitary gland and is the main regulator of thyroid gland growth and development. Upon binding circulating thyrotropin, a G-protein signal cascade activates adenylyl cyclase and […] cAMP concentration is increased. cAMP is a key second messenger involved extensively in cellular signal transduction pathways associated with the majority of G-protein coupled receptors (GPCRs). The activation of these GPCRs by neurotransmitters, lipids, nucleotides, peptides and hormones results in the activation or the inhibition of plasma membrane-bound adenylate cyclase through heterotrimeric G-proteins. A cell-based TSHR assay was used to screen the Tox21 10K library for compounds that can modulate TSHR in agonist mode.
Tox21 Assay Protocol Summary:
TSHR-Hek293 cells were dispensed at 800 cells/4uL/well in 1536-well white plates using a Multidrop dispenser. […] The plates were incubated at room temperature for 30 min. 2.5 ul/well of cAMP-d2 and 2.5ul/well of anti-cAMP-cryptate was added respectively into the assay plates using a Flying Reagent Dispenser. After 1 hr incubation at room temperature, the fluorescence intensity in the plates was measured using an Envision plate reader. Each test compound was measured at 15 concentrations and in triplicates.
On the % scale 0 is the no-effect control and ±100 the full control effect.

Chain of Thyrotropin receptor (Homo sapiens) (P16473 whole entry, looked up): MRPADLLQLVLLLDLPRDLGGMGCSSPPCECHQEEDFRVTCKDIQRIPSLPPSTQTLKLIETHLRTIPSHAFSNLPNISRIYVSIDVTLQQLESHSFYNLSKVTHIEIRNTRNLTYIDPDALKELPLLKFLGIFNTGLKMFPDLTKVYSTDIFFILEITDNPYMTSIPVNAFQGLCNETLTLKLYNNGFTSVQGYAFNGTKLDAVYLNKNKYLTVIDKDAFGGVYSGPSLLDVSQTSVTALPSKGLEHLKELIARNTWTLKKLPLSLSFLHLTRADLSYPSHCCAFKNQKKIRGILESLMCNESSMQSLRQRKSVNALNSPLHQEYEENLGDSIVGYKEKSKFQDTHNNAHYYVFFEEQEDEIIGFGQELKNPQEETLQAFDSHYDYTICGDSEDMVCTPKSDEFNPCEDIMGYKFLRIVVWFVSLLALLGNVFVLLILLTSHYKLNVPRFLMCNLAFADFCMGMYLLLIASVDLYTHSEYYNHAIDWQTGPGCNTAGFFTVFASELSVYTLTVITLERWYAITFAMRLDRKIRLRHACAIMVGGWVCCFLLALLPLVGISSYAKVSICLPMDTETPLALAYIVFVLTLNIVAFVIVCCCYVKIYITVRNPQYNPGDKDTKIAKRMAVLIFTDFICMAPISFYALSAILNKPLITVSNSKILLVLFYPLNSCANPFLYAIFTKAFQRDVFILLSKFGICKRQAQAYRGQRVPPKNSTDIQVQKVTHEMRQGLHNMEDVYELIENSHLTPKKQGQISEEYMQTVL

Question: Which “activation” value does the source give for C=CC(O)CCCCC (stereo not given) here?
Answer: The value was 1.84% (inactive).

Question: How did the “activation” value turn out when CCc1ccc2c(c1)C(=O)c1ccccc1C2=O was run?
Answer: The value was 0.597% (inactive).

Question: How did the “activation” value turn out when CC(=O)Nc1cccc(N)c1 was run?
Answer: Its value is -8.34% (inactive).

Question: For CC(C)CC(C)(C)C, which “activation” value is on record?
Answer: Its value is -1.79% (inactive).

Question: How did the “activation” value turn out when CCCCOC(=O)CC#N was run?
Answer: Its value is -22.6% (inactive).

Question: How did the “activation” value turn out when COC(=O)/C=C/C(C)=C\C=C\C(C)=C\C=C\C=C(C)\C=C\C=C(C)\C=C\C(=O)O was run?
Answer: Its value is 3.42% (inactive).

Question: Which “activation” value does the source give for N#C[C@@H]1CC(F)(F)CN1C(=O)CNC1CC2CCC(C1)N2c1ncccn1 (stereo not given in full) here?
Answer: The value was -0.551% (inactive).

Question: With O=C1OC(=O)C2CC=CCC12 (stereo not given) as the compound, how does the “activation” value read?
Answer: The value was -3.88% (inactive).

Question: With Nc1cccc2c(=O)[nH][nH]c(=O)c12 as the compound, how does the “activation” value read?
Answer: Its value is -1.74% (inactive).

Question: For CC(C)=CCC/C(C)=C/C=N/O, which “activation” value is on record?
Answer: Its value is 11.9% (inactive).

Question: C[Si](C)(C)O[Si](C)(C)O[Si](C)(C)C was tested. Which “activation” value did it give?
Answer: The value was 1.98% (inactive).

Question: With OCCOc1cccc(OCCO)c1 as the compound, how does the “activation” value read?
Answer: Its value is -17.4% (inactive).

Question: Which “activation” value does the source give for C=Cc1ccc(C=C)cc1 here?
Answer: Its value is 1.06% (inactive).

Question: CC(Cc1ccccc1)(NC(=O)CN)c1ccccc1 (stereo not given) was tested. Which “activation” value did it give?
Answer: The value was 1.06% [at 42.5 µM] (inactive).

Question: How did the “activation” value turn out when CCCC1CCOC(C)S1 (stereo not given) was run?
Answer: Its value is 2.63% (inactive).

Question: CCCCCCCCCCCCSC#N was tested. Which “activation” value did it give?
Answer: The value was -12.6% (inactive).

Question: For O=C(O)c1ccccc1[N+](=O)[O-], which “activation” value is on record?
Answer: The value was 1.55% (inactive).

Question: For CC(C)C/C=C(\C=O)c1ccccc1, which “activation” value is on record?
Answer: The value was 20.1% (inactive).

Question: How did the “activation” value turn out when CO[C@@H]1COCC[C@@H]1N[C@@H]1CC[C@@](C(=O)N2CCc3ncc(C(F)(F)F)cc3C2)(C(C)C)C1 was run?
Answer: Its value is -0.543% (inactive).

Question: Which “activation” value does the source give for CCCN(C1CCN(C(=O)C2CCNCC2)CC1)[C@@H]1CCc2ccc(OC)cc2C1 here?
Answer: The value was -14% (inactive).

Question: For O=C(OC1C[C@H]2CC[C@@H](C1)[N+]21CCCC1)C(O)(c1ccccc1)c1ccccc1 (stereo not given in full), which “activation” value is on record?
Answer: The value was 7.43% [at 42.5 µM] (inactive).

Question: Which “activation” value does the source give for Cc1ccc2ccccc2c1[N+](=O)[O-] here?
Answer: The value was -13.3% (inactive).

Question: With CCCCC(CC)COCCC#N (stereo not given) as the compound, how does the “activation” value read?
Answer: Its value is -0.95% (inactive).

Question: For O=Cc1ccc([N+](=O)[O-])cc1, which “activation” value is on record?
Answer: Its value is 9.04% (inactive).

Question: C[C@@H](O)[C@H]1C(=O)N2C(C(=O)O)=C(S[C@@H]3CN[C@H](CNS(N)(=O)=O)C3)[C@H](C)[C@H]12 was tested. Which “activation” value did it give?
Answer: The value was -2.03% [at 42.5 µM] (inactive).

Question: How did the “activation” value turn out when CC1=C(C)C(=O)C(CCCCC#CCCCC#CCO)=C(C)C1=O was run?
Answer: Its value is 15.6% [at 42.5 µM] (inactive).

Question: With CCc1ccc(C(=O)C(C)CN2CCCCC2)cc1 (stereo not given) as the compound, how does the “activation” value read?
Answer: Its value is -9% [at 42.5 µM] (inactive).

Question: With Nc1ccc(F)cc1F as the compound, how does the “activation” value read?
Answer: Its value is -11% (inactive).

Question: With CCCCCCCCNC as the compound, how does the “activation” value read?
Answer: Its value is 2.99% (inactive).

Question: Which “activation” value does the source give for CCOc1ccc(NC(C)=O)cc1N here?
Answer: The value was -14.5% (inactive).

Question: For CC(C)Cc1nccs1, which “activation” value is on record?
Answer: The value was -3.99% (inactive).

Question: For CCCCCCCCOCCCN, which “activation” value is on record?
Answer: The value was 14.3% (inactive).

Question: For O=C(O)c1ccccc1-n1cc(C(=O)O)c(=O)c2cc(Nc3c(F)cc(F)cc3Cl)c(Cl)cc21, which “activation” value is on record?
Answer: Its value is 1.93% (inactive).

Question: For O=P(c1ccccc1)(c1ccccc1)c1ccccc1, which “activation” value is on record?
Answer: The value was -1.16% (inactive).

Question: How did the “activation” value turn out when CC1(C)C(=O)NC(=O)N1CO was run?
Answer: The value was 0.524% (inactive).

Question: How did the “activation” value turn out when CC(=O)Nc1ccccc1O was run?
Answer: The value was 0.88% (inactive).

Question: How did the “activation” value turn out when O=C(Nc1ccccc1)c1cc([N+](=O)[O-])ccc1Cl was run?
Answer: The value was 1.35% (inactive).

Question: How did the “activation” value turn out when O=C(O)c1cccc(C(=O)O)c1C(=O)O was run?
Answer: Its value is 9.42% (inactive).

Question: Nc1ccc(C(=O)Oc2ccccc2)c(O)c1 was tested. Which “activation” value did it give?
Answer: Its value is -0.855% [at 42.5 µM] (inactive).

Question: How did the “activation” value turn out when CCCc1ccc(OC)cc1 was run?
Answer: Its value is -9.77% (inactive).
